TbREL1 inh = TbREL1 RNA ligase inhibitors, primary screen, biochemical, FRET fluorescence; TbREL1 RNA ligation; inhibition, % at 9.66 µM; actives 0.49% (n = 89,000);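 active = inhibition above the mean inhibition across all screened compounds plus 3 SD, cut at about 11% in these data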;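 note: 0% = plate median of test wells and 100% = NSC42067 control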
Target sequence (P86926 whole entry, looked up): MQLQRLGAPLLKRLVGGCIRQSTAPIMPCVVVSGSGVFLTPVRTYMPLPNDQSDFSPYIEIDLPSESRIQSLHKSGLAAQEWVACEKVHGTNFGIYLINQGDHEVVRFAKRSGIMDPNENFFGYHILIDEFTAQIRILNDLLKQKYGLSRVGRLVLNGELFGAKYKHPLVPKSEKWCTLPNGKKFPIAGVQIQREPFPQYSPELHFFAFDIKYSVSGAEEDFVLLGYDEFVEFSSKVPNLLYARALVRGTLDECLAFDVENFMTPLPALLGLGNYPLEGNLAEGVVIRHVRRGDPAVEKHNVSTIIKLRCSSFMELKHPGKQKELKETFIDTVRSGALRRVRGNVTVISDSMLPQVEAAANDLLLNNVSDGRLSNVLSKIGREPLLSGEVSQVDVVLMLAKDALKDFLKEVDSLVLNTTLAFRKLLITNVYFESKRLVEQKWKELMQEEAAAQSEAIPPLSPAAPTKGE
TbREL1 conf = TbREL1 RNA ligase inhibitors, confirmation, biochemical, FRET fluorescence, triplicate; shares compounds with TbREL1 inh; TbREL1 RNA ligation; inhibition, % at 9.66 µM; actives 37% (n = 390); AID 1117282, 2014;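 active = mean inhibition across replicates above a set limit taken from the earlier primary screen, cut at about 11% in these data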;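 note: 0% = REL1 with substrate and DMSO and 100% = REL1 plus control inhibitor NSC42067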
Starred values were filed as active, the others as inactive. Shown is part of a subset that was picked to be rich in hits.

O=Cc1cn(-c2ccccc2)nc1-c1cc2ccccc2oc1=O was read as TbREL1 inh 6.
For Nc1[nH]c(C(=O)c2ccccc2)c(-c2ccc(Br)cc2)c1C(=O)N1CCN(CCO)CC1 the results were TbREL1 inh -2.
Screening COc1ccc(C(=O)NCCNC(=O)c2cnccn2)cc1 returned TbREL1 inh -1.
For COc1cc(-c2csc(N3CCC(C(N)=O)CC3)n2)cc(OC)c1OC the results were TbREL1 inh 8.
`C[C@H]1[C@@H](OC(=O)NCCc2ccccc2)CC[C@@]23CCCN2C(=O)CCC[C@@H]13` gave TbREL1 inh -1.
Screening COc1cccc(CNc2nc(NCc3ccccc3)nc3ccsc23)c1 returned TbREL1 inh 13* and TbREL1 conf 14*.
Screening CC(C)[C@H](NC(=O)C1CC1)C(=O)N1CCC[C@H]1C(=O)NCc1ccccc1 returned TbREL1 inh -2.
Screening CC(C)(C)C1=Nn2c(nnc2-c2ccc(C(C)(C)C)cc2)SC1 returned TbREL1 inh 1.
COC(=O)C1=C(C)N(Cc2ccc(F)cc2)C(=S)NC1c1ccc(Cl)cc1 (stereo not given) was read as TbREL1 inh -1.
CN(C)CCCN(C(=O)c1ccc(S(=O)(=O)N2CCCCCC2)cc1)c1nc2c(F)cccc2s1 was read as TbREL1 inh 8.
Screening Oc1ccc(CCc2c(F)cccc2F)c2cccnc12 returned TbREL1 inh -7.
For O=C(Nc1ccc(Br)c(C(F)(F)F)c1)[C@@H]1CC=C[C@@H]2CCN(CC3CC3)C(=O)[C@@H]21 the results were TbREL1 inh 0.
Cc1cc(=O)[nH]c(SCC(=O)c2ccc(C)c(C)c2)n1 was read as TbREL1 inh -2.
For COC(=O)C1=C(C)N(Cc2ccc(C(F)(F)F)cc2)C(=NCc2ccccc2C(F)(F)F)NC1c1ccc(F)cc1 (stereo not given) the results were TbREL1 inh 14* and TbREL1 conf 14*.
`CC(C)(C)c1ccc(-c2nnc3n2N=C(c2ccc(-c4ccccc4)cc2)CS3)cc1` gave TbREL1 inh 0.
`CCN(C(=O)Cn1nnc(-c2ccncc2)n1)c1ccccc1` gave TbREL1 inh 2.
COC(=O)[C@]12C[C@H](CC(=O)NCc3ccc(C)o3)C(=O)N(Cc3ccccc3)C1=C[C@H](COCc1ccccc1)O[C@@H]2C was read as TbREL1 inh 3.
For O=C(NC1CCCC1)N1CCC(c2nc3ccc(Cl)cc3[nH]2)CC1 the results were TbREL1 inh 0.
For O=c1[nH]c2ccc(NC(=S)Nc3ccc(F)cc3)cc2[nH]1 the results were TbREL1 inh 2.
For COc1cc([N+](=O)[O-])cc(/C=N/NC(=O)Cn2nc(C)cc2C)c1O the results were TbREL1 inh 17* and TbREL1 conf 4.
CCCCCCCN1C(Nc2ccccc2)=NC[C@@H]1CC(C)C was read as TbREL1 inh 12* and TbREL1 conf 20*.
`COC(=O)C1=C(C)N(C)C(=NCc2ccc(OC)cc2)NC1c1ccccc1C(F)(F)F` (stereo not given) gave TbREL1 inh 6.
Cc1cc(NS(=O)(=O)c2ccc(NC(=S)NC(=O)c3ccccc3)cc2)no1 was read as TbREL1 inh -1.
`CC1CCC2(CC1)CCC2NCc1ccc(Br)cc1` (stereo not given) gave TbREL1 inh 0.
For O=C(N/N=C\c1ccccn1)c1cccc(C(=O)N/N=C\c2ccccn2)n1 the results were TbREL1 inh -7.
Screening O=C(Nc1ccc(OC(F)(F)F)cc1)Nc1c(-c2ccc(C(F)(F)F)cc2)nc2ncccn12 returned TbREL1 inh -1.
For Nc1ccc2nc(-c3ccc(N)c(Cl)c3)[nH]c2c1 the results were TbREL1 inh 13* and TbREL1 conf 6.
Screening CCC[C@H]1[C@@H](OC(=O)NCCc2ccccc2)CC[C@@]23CCCN2C(=O)CCC[C@@H]13 returned TbREL1 inh 9.
CC(C)c1ccc(NC(=O)CSc2nnc(-c3ccco3)n2C)cc1 was read as TbREL1 inh 3.
NC(=O)[C@H]1CC2(CC(c3cccc(NC(=O)[C@H]4CCC(=O)N4)c3)=NO2)CN1C(=O)c1ccccc1 (stereo not given in full) was read as TbREL1 inh 20* and TbREL1 conf 26*.
